In PubChem BioAssay (Tox21):
Inconclusive results are not listed. Unmarked numbers belong to inactive results. The source made the active and inactive calls. Calls follow the shape of the dose curve; as a rule, active = well fitted activation curve with a large enough effect in the signal ratio in the repeat runs, with a control signal flat (not every such curve was filed as active); inconclusive = weak or mixed curves; inactive = flat fitted curve, though single readings scatter; the % refers to the signal ratio.

Test: qHTS assay for small molecule activators of the heat shock response signaling pathway (AID 743210)
Conditions: HeLa HSE-bla reporter, beta-lactamase ratio, 5 h; series mostly up to 62.6 µM; activation: at the top concentration
Text: U.S. Tox21 Program National Center for Advancing Translational Sciences [NCATS] NIH Chemical Genomics Center [NCGC] U.S. Environmental Protection Agency [EPA] National Institutes of Environmental Health Sciences [NIEHS] National Toxicology Program [NTP] U.S. Food and Drug Administration [FDA] Tox21 Assay Overview: Various chemicals, environmental and physiological stress conditions may lead to the activation of heat shock response/ unfolded protein response (HSR/UPR). There are three heat shock transcription factors (HSFs) (HSF-1, -2, and -4) mediating transcriptional regulation of the human HSR. To identify the compounds that activate HSR signaling, HSE-bla HeLa cell line (Invitrogen, Carlsbad, CA, USA) containing a beta-lactamase reporter gene under the control of the heat shock response elements was used to screen the Tox21 10K compound library.
Tox21 Assay Protocol Summary: The CellSensor HSE-bla HeLa cells (Invitrogen, Carlsbad, CA, USA) were dispensed at 1500 cells/6uL/well into 1536-well black wall/clear bottom plates using a Multidrop combi (Thermo Fisher Scientific, Waltham, MA) dispenser. After the assay plates were incubated at 37 C and 5% CO2 overnight, 23 nL of compounds dissolved in DMSO, positive controls or DMSO only was transferred to the assay plate by a Pintool station (Kalypsys, San Diego, CA). The plates were incubated at 37 C for 5 h. After 1 uL of LiveBLAzerTM B/G FRET substrate was added using a Flying Reagent Dispenser (Beckman Coulter, Indianapolis, IN, USA), the plates were incubated at room temperature for 2.5 h, and fluorescence intensity was measured by an Envision plate reader (PerkinElmer, Shelton, CT).
% is scaled to controls: 0 for no effect and ±100 for the full control effect.

| Structure (SMILES) | outcome | activation [%] |
| --- | --- | --- |
| NC(=O)OCC(COC(N)=O)c1ccccc1 | inactive |  |
| CC(C)CC(C)CC(O)CC(C)C (stereo not given) | inactive |  |
| Cc1cnc(NC(=O)C2=C(O)c3ccccc3S(=O)(=O)N2C)s1 | inactive |  |
| CCCCCCCCOc1ccc(C(=O)c2ccccc2)c(O)c1 | inactive |  |
| NC(=O)c1ccc([N+](=O)[O-])cc1Cl | inactive |  |
| Cc1cccc(C)c1O | inactive |  |
| COCC(C)N (stereo not given) | inactive |  |
| O=c1c(-c2ccc(O)cc2)coc2cc(O)cc(O)c12 | inactive |  |
| C=CCOC(=O)CC(C)C | inactive |  |
| CN(C)C=O | inactive |  |
| CCOCCO | inactive |  |
| O=[N+]([O-])c1ccc(O)cc1 | inactive |  |
| c1ccc2[nH]c(-c3cscn3)nc2c1 | inactive |  |
| COc1ccccc1O | inactive |  |
| C[C@]12CC[C@@H]3c4ccc(O)cc4C[C@@H](CCCCCCCCCS(=O)CCCC(F)(F)C(F)(F)F)[C@H]3[C@@H]1CC[C@@H]2O (stereo not given in full) |  | 2.83 |
| COc1ccc(C(=O)c2ccccc2)c(O)c1 | inactive |  |
| CCCCOC(=O)CCCCCCCCC(=O)OCCCC | inactive |  |
| OCCCc1ccccc1 | inactive |  |
| CCCCCCCCCCCCCC(=O)OC(C)C | inactive |  |
| O=C(O)Cc1cccc2ccccc12 | inactive |  |

| Structure (SMILES) | outcome | activation [%] |
| --- | --- | --- |
| COc1ccc(O)cc1 | inactive |  |
| Cn1cnc2c1c(=O)[nH]c(=O)n2C | inactive |  |
| C[C@]12C[C@H](O)[C@H]3[C@@H](CCC4=CC(=O)CC[C@@]43C)[C@@H]1CC[C@@H]2C(=O)CO | inactive |  |
| N[C@@H](Cc1c[nH]c2ccc(O)cc12)C(=O)O | inactive |  |
| CO[C@H]1C=CO[C@@]2(C)Oc3c(C)c(O)c4c(O)c(c(/C=N/N5CCN(C)CC5)c(O)c4c3C2=O)NC(=O)/C(C)=C\C=C[C@H](C)[C@H](O)[C@@H](C)[C@@H](O)[C@@H](C)[C@H](OC(C)=O)[C@@H]1C | inactive |  |
| COC(=O)C1CCC(C(=O)OC)CC1 (stereo not given) | inactive |  |
| CCOC(=O)C(C)(C)Oc1ccc(Cl)cc1 | inactive |  |
| Cc1c(N(C)C)c(=O)n(-c2ccccc2)n1C | inactive |  |
| COC(=O)c1ccc(C=O)cc1 | inactive |  |
| CCN(CC)CCOC(=O)c1ccc(N)cc1 |  | -0.86 |
| CCCCOCCOCCOC(C)=O | inactive |  |
| CC1=NN(c2ccccc2)C(=O)C1 | inactive |  |
| CCCCCCCC(=O)OCC(O)CO (stereo not given) | inactive |  |
| CC(C)Cc1ccc(C(C)C(=O)O)cc1 (stereo not given) | inactive |  |
| Nc1ccc(N=Nc2ccccc2)c(N)n1 |  | -2.07 |
| NC(=O)N/N=C/c1ccc([N+](=O)[O-])o1 | inactive |  |
| CN(C)Cc1cc(CN(C)C)c(O)c(CN(C)C)c1 |  | -1.08 |
| O=C1CCCCCN1 | inactive |  |
| C1CNCCN1 | inactive |  |
| NC(=O)NO | inactive |  |
